Drawing on ChEMBL document CHEMBL4513146, “CO-ADD screening of Karazin Kharkiv National University (Ukraine) compounds”, this text covers Inhibition for 28 molecules.

Results with a measured potency or affinity are listed apart.

One experiment relates to Klebsiella pneumoniae. Particulars: Concentration 32 ug.mL-1;; ASSAY_TEST Inhibition of Bacterial Growth; detection method Absorption (OD600); MEDIA CAMHB; plate type 384well; NBS; CORNING #3640; time 18 hr.
The next experiment concerns Candida albicans. The following applies: Concentration 32 ug.mL-1; ASSAY_TEST Inhibition of Fungal Growth; detection method Absorption (OD530).
The test system of the next experiment is Cryptococcus neoformans. Particulars: Concentration 32 ug.mL-1; ASSAY_TEST Inhibition of Fungal Growth; detection method Resazurin; Absorption (OD600-OD570); plate type 384well; NBS; CORNING #3640. (The colour change of resazurin is a common sign of viable cells or microbes.)

For orientation: Inhibition means the change of the read-out against control, counted positive when it falls.

For the molecule `O=C(CSc1nnc2c(=O)n(-c3cccc(F)c3)ccn12)N1CCN(c2ccc(F)cc2)CC1`, the Inhibition in the experiment on Klebsiella pneumoniae is 10.19%; in the experiment on Candida albicans it was 2.58%; in the experiment with Cryptococcus neoformans it was -3.61%.
In the case of `CCOC(=O)C1CCN(c2nc3ccccc3n3c(=O)n(CC(=O)Nc4ccccc4F)nc23)CC1`, the Inhibition is recorded as 4.78% in the experiment on Klebsiella pneumoniae, 13.18% with Candida albicans and -20.01% with Cryptococcus neoformans.
As to `COc1ccc(CNC(=O)CSc2nnc3c4cc(-c5ccccc5)nn4ccn23)cc1`, the Inhibition with Klebsiella pneumoniae is 15.76%; with Candida albicans, 0.38%; with Cryptococcus neoformans it was -28.39%.
The like results for `Cc1ccc(C)c(NC(=O)Cn2nc3cc(C)nc(Nc4ccc(F)cc4)n3c2=O)c1` were, in that order, 5.73%, 2.17% and -16.31%.
For `COc1cccc(Sc2nc3ccccc3n3c(=O)n(CC(=O)Nc4ccccc4)nc23)c1`, the Inhibition was 3.34% in the experiment on Klebsiella pneumoniae, 1.24% with Candida albicans and -26.53% in the experiment on Cryptococcus neoformans.
The matching figures for `O=c1c2sccc2n2c(=O)n(Cc3cccc(Cl)c3)nc2n1CCc1ccccc1`: 11.95%, 1.58% and -33.74%.
The matching figures for `CCC(C)NC(=O)Cn1nc2n(Cc3ccco3)c(=O)c3sccc3n2c1=O` (centres undefined): 10.15%, -0.07% and -9.56%.
Regarding `Cc1ccc(Sc2nccn3c(=O)n(CC(=O)Nc4ccccc4C)nc23)c(C)c1`, the Inhibition with Klebsiella pneumoniae is recorded as 6.75%; with Candida albicans, 4.26%; with Cryptococcus neoformans, -25.74%.
The matching figures for `COc1cccc(-c2noc(Cn3nc4ccc(-c5ccccc5)nn4c3=O)n2)c1OC`: 1.06%, 2.21% and -2.99%.
The matching figures for `CCc1ccccc1NC(=O)Cn1nc2cc(C)nc(Nc3ccc(F)cc3)n2c1=O`: 9.33%, 29.91% and -17.34%.
The like results for `COc1cccc(-n2ccn3c(SCC(=O)c4ccc(F)cc4)nnc3c2=O)c1` were, in that order, 12.25%, 2.59% and -11.08%.
As to `CCCCN(C)c1ccc2nnc(CCc3nc(-c4ccc(OCc5ccccc5)cc4)no3)n2n1`, the Inhibition with Klebsiella pneumoniae is reported as 3.94%; with Candida albicans, 9.14%; with Cryptococcus neoformans it was -39.2%.
The matching figures for `COc1ccc(NC(=O)CSc2nnc3c(=O)n(-c4cccc(OC)c4)ccn23)cc1`: 5.61%, 2.12% and -13.19%.
The matching figures for `Cc1cccc(NC(=O)Cn2nc3nc(N4CCCCCC4)ccn3c2=O)c1C`: 16.3%, 1.23% and -8.73%.
The matching figures for `CCCn1c(=O)c2sccc2n2c(=O)n(CC(=O)c3ccc(OC)c(OC)c3)nc12`: 5.35%, -1.4% and -6.57%.
Regarding `CCCCN(CC)c1ccc2nnc(CCc3nc(-c4ccc(Br)cc4)no3)n2n1`, the Inhibition is reported as 10.38% in the experiment on Klebsiella pneumoniae, 6.33% in the experiment on Candida albicans and -10.77% in the experiment on Cryptococcus neoformans.
The matching figures for `O=S(=O)(c1ccc2nncn2c1)N(Cc1ccccc1F)c1ccc(F)c(F)c1`: -0.52%, 1.44% and -2.71%.
The matching figures for `CC(C)CCn1c(=O)c2ccccc2n2c(=O)n(CC#N)nc12`: 17.73%, 2.65% and -29.58%.
The matching figures for `Cc1cccc(NC(=O)CSc2nnc3c4cc(-c5ccccc5)nn4ccn23)c1C`: 7.23%, 5.25% and -12.53%.
As for `Cc1ccc(CN(c2ccc(C(C)C)cc2)S(=O)(=O)c2cccn3cnnc23)cc1`, the Inhibition in the experiment with Klebsiella pneumoniae is 23.96%; in the experiment with Candida albicans it was 3.57%; in the experiment with Cryptococcus neoformans, -16.89%.
The like results for `O=C(CSc1nnc2c3cc(-c4ccc(F)cc4)nn3ccn12)NCCc1ccccc1` were, in that order, 7.72%, 2.21% and -23.19%.
The matching figures for `COc1ccc(NC(=O)Cn2nc3ccc(SC4CCCCC4)nn3c2=O)c(OC)c1`: 4.32%, -0.43% and -25.29%.
With `O=C(Cn1nc2c(Sc3ccccc3)nccn2c1=O)Nc1ccc2c(c1)OCO2`, the Inhibition in the experiment on Klebsiella pneumoniae is 1.19%; with Candida albicans, 12.77%; with Cryptococcus neoformans it was -5.13%.
The like results for `Cc1ccc(-c2ccc3nnc(CCC(=O)NCc4ccc(Br)cc4)n3n2)cc1` were, in that order, 19%, 1.12% and -7.91%.
The like results for `COc1cccc(CNC(=O)CSc2nnc3ccc(C(=O)Nc4cccc(F)c4)cn23)c1` were, in that order, -3.24%, 0.25% and -5.04%.
The matching figures for `CCOc1ccc(-n2ccn3c(SCC(=O)Nc4ccccc4C(F)(F)F)nnc3c2=O)cc1`: 17.14%, 2.4% and -14.22%.
As to `O=c1n(Cc2ccc(Cl)cc2)nc2ccc(-c3ccccc3)nn12`, the Inhibition in the experiment on Klebsiella pneumoniae was 18.04%; in the experiment with Candida albicans it was 2.75%; in the experiment on Cryptococcus neoformans, -18.7%.
On to `Cc1ccc(Cl)cc1N1CCN(C(=O)CCc2nnc3c4cc(-c5ccccc5)nn4ccn23)CC1`, for which the results for the Inhibition with Klebsiella pneumoniae, with Candida albicans and with Cryptococcus neoformans were 5.47%, 0.3% and -6.62%, respectively.
